Experimental data: article PMC7862700, “An all-to-all approach to the identification of sequence-specific readers for epigenetic DNA modifications on cytosine”

Columns and labels:
Assay in all cases: DAPPL (digital affinity profiling via proximity ligation, sequencing); 10 mM Tris-HCl pH 7.5, 50 mM NaCl, 1 mM DTT, 4% glycerol, room temperature, 30 min; GST-TFs on glutathione beads, 16-mer random dsDNA library, 0.1% formaldehyde crosslink after washing; high values mean tight binding
Conditions in all cases: protein: recombinant; tags: N-terminal GST; dsDNA, one strand shown
[1] = target: T1, ETV2 (Homo sapiens, UniProt O00321 1-342)
T1 sequence: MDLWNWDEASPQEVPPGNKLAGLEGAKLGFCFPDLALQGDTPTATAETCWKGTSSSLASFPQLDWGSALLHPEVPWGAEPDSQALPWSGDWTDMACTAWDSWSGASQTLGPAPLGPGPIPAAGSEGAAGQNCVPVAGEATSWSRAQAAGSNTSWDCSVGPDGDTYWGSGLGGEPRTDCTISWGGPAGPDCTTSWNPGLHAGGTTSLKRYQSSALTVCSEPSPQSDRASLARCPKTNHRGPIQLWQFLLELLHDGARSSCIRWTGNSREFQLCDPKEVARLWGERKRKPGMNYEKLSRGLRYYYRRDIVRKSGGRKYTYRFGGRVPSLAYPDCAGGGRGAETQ
In short: (§1)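 Binding signal is defined as a hexamer's read frequency for one factor over its frequency for the tag-only sample. To obtain reads, GST-fused human transcription factors were expressed in yeast, captured on glutathione beads, barcoded with DNA and pooled with that sample. Pools met 200 nmole of a 16-mer random double-stranded DNA library in Tris/NaCl/DTT/glycerol buffer for 30 min at room temperature before washing, 0.1% formaldehyde crosslinking, proximity ligation (BsaI/T4 ligase, 1 h, 37 °C), PCR and Illumina NextSeq500 sequencing.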

[2] = target: T2, ELF3 (Homo sapiens, UniProt P78545 1-371)
T2 sequence: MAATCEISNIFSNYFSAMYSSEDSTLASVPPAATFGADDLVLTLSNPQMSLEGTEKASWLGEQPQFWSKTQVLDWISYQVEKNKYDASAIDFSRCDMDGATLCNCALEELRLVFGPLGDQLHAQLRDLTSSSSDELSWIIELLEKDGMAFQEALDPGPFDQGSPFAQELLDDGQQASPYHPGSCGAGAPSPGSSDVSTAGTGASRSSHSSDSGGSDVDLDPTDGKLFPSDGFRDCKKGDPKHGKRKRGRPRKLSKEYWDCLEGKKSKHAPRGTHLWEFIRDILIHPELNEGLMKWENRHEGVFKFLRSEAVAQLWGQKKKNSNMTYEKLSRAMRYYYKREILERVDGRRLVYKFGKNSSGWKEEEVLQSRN
In short: as §1

[3] = target: ETV1 (Homo sapiens, UniProt P50549 1-477)
In short: as §1

[4] = target: T3, ERF (Homo sapiens, UniProt P50548 1-548)
T3 sequence: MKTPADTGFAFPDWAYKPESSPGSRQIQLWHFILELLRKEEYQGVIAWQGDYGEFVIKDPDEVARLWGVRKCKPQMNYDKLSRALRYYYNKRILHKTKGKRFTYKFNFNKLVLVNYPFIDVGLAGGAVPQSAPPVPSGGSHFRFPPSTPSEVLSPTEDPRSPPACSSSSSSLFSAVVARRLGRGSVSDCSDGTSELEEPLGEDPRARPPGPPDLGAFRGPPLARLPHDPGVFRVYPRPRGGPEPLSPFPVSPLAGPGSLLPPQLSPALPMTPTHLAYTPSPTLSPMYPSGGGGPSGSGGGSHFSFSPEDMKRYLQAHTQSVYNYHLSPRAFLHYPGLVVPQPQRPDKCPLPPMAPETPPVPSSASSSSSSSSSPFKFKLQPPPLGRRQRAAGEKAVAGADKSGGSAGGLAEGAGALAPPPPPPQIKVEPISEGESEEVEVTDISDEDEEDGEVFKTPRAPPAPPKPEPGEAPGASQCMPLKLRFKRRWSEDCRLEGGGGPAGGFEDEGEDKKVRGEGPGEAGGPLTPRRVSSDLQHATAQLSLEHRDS
In short: as §1

[5] = target: T4, ETV3L (Homo sapiens, UniProt Q6ZN32 1-361)
T4 sequence: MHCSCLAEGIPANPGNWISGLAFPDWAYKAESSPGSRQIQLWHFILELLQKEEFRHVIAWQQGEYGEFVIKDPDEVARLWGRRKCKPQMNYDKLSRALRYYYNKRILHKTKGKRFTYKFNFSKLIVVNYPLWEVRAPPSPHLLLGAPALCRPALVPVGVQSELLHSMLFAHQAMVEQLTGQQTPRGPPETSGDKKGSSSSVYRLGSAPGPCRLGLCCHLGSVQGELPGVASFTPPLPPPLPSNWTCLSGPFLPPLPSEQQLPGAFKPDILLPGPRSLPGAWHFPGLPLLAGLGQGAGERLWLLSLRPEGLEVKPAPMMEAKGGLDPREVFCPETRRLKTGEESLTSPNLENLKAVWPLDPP
In short: as §1

[6] = target: T5, SPDEF (Homo sapiens, UniProt O95238 1-335)
T5 sequence: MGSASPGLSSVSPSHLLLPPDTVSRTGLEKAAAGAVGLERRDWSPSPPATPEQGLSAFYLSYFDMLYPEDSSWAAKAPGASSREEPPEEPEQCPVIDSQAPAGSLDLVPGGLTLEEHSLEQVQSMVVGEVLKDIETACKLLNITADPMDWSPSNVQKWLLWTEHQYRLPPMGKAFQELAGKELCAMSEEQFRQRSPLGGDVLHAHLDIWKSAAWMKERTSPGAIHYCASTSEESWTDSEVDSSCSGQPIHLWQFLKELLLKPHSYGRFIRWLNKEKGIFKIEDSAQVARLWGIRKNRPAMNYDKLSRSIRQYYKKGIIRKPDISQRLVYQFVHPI
In short: as §1

[7] = target: T6, ETV7 (Homo sapiens, UniProt Q9Y603 1-341)
T6 sequence: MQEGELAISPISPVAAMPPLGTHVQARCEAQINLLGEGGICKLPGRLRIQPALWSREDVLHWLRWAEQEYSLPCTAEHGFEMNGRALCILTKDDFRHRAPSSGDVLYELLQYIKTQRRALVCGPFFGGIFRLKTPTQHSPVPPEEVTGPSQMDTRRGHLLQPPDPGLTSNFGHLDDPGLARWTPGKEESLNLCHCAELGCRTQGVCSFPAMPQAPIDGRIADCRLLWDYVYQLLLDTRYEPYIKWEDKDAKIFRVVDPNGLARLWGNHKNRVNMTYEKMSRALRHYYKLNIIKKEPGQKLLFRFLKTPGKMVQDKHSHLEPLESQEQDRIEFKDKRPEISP
In short: as §1

[8] = target: T7, ELF5 (Homo sapiens, UniProt Q9UKW6-2 1-255)
T7 sequence: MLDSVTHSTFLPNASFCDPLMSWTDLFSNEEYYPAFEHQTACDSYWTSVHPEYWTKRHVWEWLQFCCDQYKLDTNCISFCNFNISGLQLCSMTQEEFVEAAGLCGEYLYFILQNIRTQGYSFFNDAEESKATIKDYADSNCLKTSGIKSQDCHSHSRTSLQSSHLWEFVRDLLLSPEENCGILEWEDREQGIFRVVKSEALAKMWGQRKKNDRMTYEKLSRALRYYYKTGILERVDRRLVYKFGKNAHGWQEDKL
In short: as §1

[9] = target: ETV6 (Homo sapiens, UniProt P41212 1-452)
In short: as §1

Sequence of ETV6 (P41212 whole entry): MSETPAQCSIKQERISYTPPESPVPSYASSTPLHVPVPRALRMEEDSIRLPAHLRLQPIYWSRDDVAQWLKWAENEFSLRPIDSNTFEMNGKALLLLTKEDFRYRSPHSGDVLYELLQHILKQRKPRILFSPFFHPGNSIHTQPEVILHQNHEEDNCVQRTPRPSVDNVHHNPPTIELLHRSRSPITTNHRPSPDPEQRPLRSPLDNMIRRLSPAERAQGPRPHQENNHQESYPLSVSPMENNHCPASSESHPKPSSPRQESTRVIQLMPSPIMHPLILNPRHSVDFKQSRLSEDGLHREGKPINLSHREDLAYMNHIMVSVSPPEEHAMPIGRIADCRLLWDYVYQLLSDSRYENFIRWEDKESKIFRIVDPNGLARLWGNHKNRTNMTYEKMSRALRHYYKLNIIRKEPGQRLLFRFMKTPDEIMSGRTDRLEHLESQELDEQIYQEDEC
Sequence of ETV1 (P50549 whole entry): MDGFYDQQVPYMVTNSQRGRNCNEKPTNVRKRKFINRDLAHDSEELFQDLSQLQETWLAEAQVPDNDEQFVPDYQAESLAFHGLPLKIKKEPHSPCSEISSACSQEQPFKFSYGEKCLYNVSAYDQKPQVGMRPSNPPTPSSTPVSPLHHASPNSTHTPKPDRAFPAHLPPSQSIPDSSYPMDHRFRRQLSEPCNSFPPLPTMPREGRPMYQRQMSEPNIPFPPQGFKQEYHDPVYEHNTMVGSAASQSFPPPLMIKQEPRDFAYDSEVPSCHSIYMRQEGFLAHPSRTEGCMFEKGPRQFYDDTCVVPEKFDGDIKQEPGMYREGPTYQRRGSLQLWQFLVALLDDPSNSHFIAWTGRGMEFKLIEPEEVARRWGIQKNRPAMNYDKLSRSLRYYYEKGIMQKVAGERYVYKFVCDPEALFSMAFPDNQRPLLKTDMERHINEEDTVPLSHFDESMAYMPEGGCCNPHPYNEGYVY

## CACACC
[1]
  binding signal: 1.03 fold enrichment (6-mer frequency, TF over GST control)
[2]
  binding signal: 1.02 fold enrichment (6-mer frequency, TF over GST control)
[3]
  binding signal: 1.14 fold enrichment (6-mer frequency, TF over GST control)
[4]
  binding signal: 1.02 fold enrichment (6-mer frequency, TF over GST control)
[5]
  binding signal: 1.02 fold enrichment (6-mer frequency, TF over GST control)
[6]
  binding signal: 1.02 fold enrichment (6-mer frequency, TF over GST control)
[7]
  binding signal: 1.01 fold enrichment (6-mer frequency, TF over GST control)
[8]
  binding signal: 1.03 fold enrichment (6-mer frequency, TF over GST control)
[9]
  binding signal: 1.01 fold enrichment (6-mer frequency, TF over GST control)
